HCV inh – inhibitors of hepatitis C virus infection; Huh7.5.1 HCVcc-Cre infection, luciferase reporter, 44 h; Potency, µM (series often up to 41.8 µM), for inactives: at the highest dose activity change, negative = inhibition, hits mostly inhibitors; 3.4% of 340,000 active; active = well fitted inhibition curve with a large enough effect; inconclusive = small, poorly fitted or top-dose-only effect, or another doubt; inactive = no such curve, though single readings can be large or run the other way
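A cell-based infection assay in which seeded cells (1,000 per well) receive test compound after 4 h, are inoculated with HCVcc-Cre at approximately 0.5 moi, and are incubated 44 h before luminescence detection.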
Lassa entry inh – inhibitors of Lassa virus binding or cell entry; Lassa virus pseudotype entry inhibition, cell reporter; Potency, µM (highest dose often 37.9 µM), for the others: at the highest dose activity change, negative = inhibition, most hits filed as inhibitors; 1.2% of 300,000 active; calls by dose curve; tested in HEK293 cells; note: nearly all actives have a fitted effect of over 50% in size
Marburg entry inh – Marburg virus entry inhibition; 1.8% of 300,000 active; AID 540276; Marburg virus pseudotyped entry inhibition, cell reporter; Potency, µM (titrated, usually from 37.8 µM), for inactives: top-dose activity change, negative = inhibition, actives largely listed as inhibitors; calls by dose curve; tested in HEK293 cells
FMDV inh – antivirals against foot and mouth disease virus; FMDV antiviral cell-based qHTS; Potency, µM (titrated, usually from 57.9 µM), inactives show top-dose activity change, negative = inhibition, actives largely listed as inhibitors; 1.2% of 410,000 active; AID 1159524; calls by dose curve; tested in HEK293T cells; note: read-out not given here; nearly all actives have a fitted effect of over 45% in size
VACV Venus inh – inhibitors of vaccinia virus (Venus reporter); Vaccinia virus Venus reporter expression, fluorescence; Potency, µM (top dose mostly 36.5 µM), for the others: at the highest dose activity change, negative = inhibition, hits mostly inhibitors; 0.46% of 330,000 active; AID 720580; calls by dose curve; tested in A549 cells; note: nearly all actives have a fitted effect of over 30% in size
Vaccinia mCherry – vaccinia inhibition (mCherry reporter). Vaccinia virus mCherry reporter infection, fluorescence. Potency, µM (top dose mostly 36.5 µM), for the others: top-dose activity change, negative = inhibition, hits mostly inhibitors. 0.63% of 310,000 active. AID 720579; calls by dose curve; tested in A549 cells; note: nearly all actives have a fitted effect of over 35% in size
* marks the source's active call; other numbers are inactive results; i = inactive; ? = inconclusive; nt = no result shown; [ ] = remark or other dose. Compounds with a hit are over-represented: about 5.3% of the library has one in this group of screens. % is set by controls: 0 for no effect and ±100 for the full control effect; potency is the fitted concentration of half-maximal effect.

SMILES	HCV inh	Lassa entry inh	Marburg entry inh	FMDV inh	VACV Venus inh	Vaccinia mCherry
CCOC(=O)c1c(C)nc2sc(C(=O)Nc3ccc(OC)cc3)c(N)c2c1-c1ccc(OC)cc1	3.55µM*	?	?	-12.8%	?	?
CSc1ccccc1OCc1cc(C(=O)NC(C)c2cnn(C)c2)no1 (centres undefined)	-6.4%	6.7%	17.4%	10.2%	-14.8%	-21.5%
Cc1oc(-c2cccc(Br)c2)nc1CN1CCC(C(=O)NCc2ccccc2)CC1	nt	-2.5%[46.1 µM]	nt	-6.3%	-15.4%	-21.8%
Cc1ccc2nc(/C(C#N)=C\c3ccc(N4CCCCC4)c([N+](=O)[O-])c3)[nH]c2c1	7.08µM*	?	?	nt	-11.7%	?
CCOC(=O)c1sc(Nc2nc3c(OC)cccc3s2)cc1C	10µM*	?	?	-32.3%	-29.8%	-26.4%
Nc1nc(N)c2cc([N+](=O)[O-])ccc2n1	?	4.0%	-1.8%	-11.7%	-26.2%	?
COc1ccc([C@@H]2CC(=O)[C@@H]3CN(S(=O)(=O)c4ccc(C)cc4)[C@H](c4ccccc4)C[C@@H]3N2S(=O)(=O)c2ccccc2)cc1	nt	nt	nt	-7.5%	-6.0%	21.7%
O=C(Nc1ccc(F)cc1)c1nc(S(=O)(=O)Cc2ccccc2)ncc1Cl	8.91µM*	nt	nt	?	nt	nt
Cc1nn(C(C)C(=O)NCc2ccco2)c(C)c1[N+](=O)[O-] (centres undefined)	10.2%	nt	nt	-19.6%	nt	nt
CCc1ccc(OCCCn2c(CCNC(=O)C3CCCCC3)nc3ccccc32)cc1	nt	nt	nt	nt	-14.2%	9.2%
COC(=O)C1(Cc2cc(-c3ccc(Cl)cc3)no2)CCN(C(=O)OC(C)(C)C)CC1	1µM*	nt	nt	-28.1%	-21.4%	i
CCOC(=O)c1[nH]c2ccccc2c1NC(=O)c1c(F)cccc1F	nt	-19.8%[46.1 µM]	?	-11.4%	-3.6%	-7.3%
Cc1ccc(C23CC4CC(CC(NC(=O)NCCN(C)C)(C4)C2)C3)cc1	?	?	?	-25.8%	?	-20.6%
Cc1ccc(S(=O)(=O)Nc2cccc3cccnc23)c([N+](=O)[O-])c1	?	10µM*	?	?	?	?
COc1ccc(-c2cc3ccc(O)c(CN4CCCC(C)C4)c3oc2=O)cc1OC (centres undefined)	nt	-1.8%[46.1 µM]	nt	11.4%	-5.8%	-5.2%
C/C(=N\NC(=O)COc1cccc(C)c1)c1ccc2ccccc2c1O	11.2µM*	nt	nt	35.2%	nt	nt
N#Cc1c(N)nc2c(c1-c1ccc3c(c1)OCO3)CCc1ccccc1-2	12.6µM*	?	?	?	?	?
CC(C)CCNC(=S)Nc1ccc([N+](=O)[O-])cc1	?	?	?	11.8%	?	?
CC(=O)c1cccc(NC(=O)CCCN2C(=O)COc3ccc(C)cc32)c1	nt	4.1%[46.1 µM]	19.1%[46.1 µM]	0.0%	-6.5%	-8.7%
CC(NCc1ccc2c(c1)n(C)c(=O)n2C)c1ccccc1 (centres undefined)	nt	-0.7%[46.1 µM]	1.8%[46.1 µM]	-9.4%	-12.6%	-2.6%
CC(=O)c1c(C)[nH]c(C(=O)OCc2cccc(C)c2)c1C	15.8µM*	?	?	12.0%	-8.2%	i
COc1ccc(NC(=O)c2sc3nc(C)c(C(=O)Nc4ccc(C)cc4C)c(-c4ccc(Cl)cc4)c3c2N)cc1	nt	-10.3%[46.1 µM]	-6.9%[46.1 µM]	12.2%	-9.4%	-6.1%
N=c1c2c(n(Cc3ccc(Br)cc3)c3c1CCC3)CCCC2	?	?	?	39.8µM*	nt	nt
Cc1ccc(C)c(C(=O)Cn2ncc(Cl)c(Cl)c2=O)c1	10µM*	?	10µM*	31.6µM*	?	-21.4%
O=C(N/N=C1/C[C@@H](O)[C@@H](O)[C@@H]2[C@@H]3C(=O)N(Cc4ccc5c(c4)OCO5)C(=O)[C@H]3CC[C@H]12)OCc1ccccc1	nt	nt	-2.2%[14.2 µM]	nt	nt	nt
SMILES	HCV inh	Lassa entry inh	Marburg entry inh	FMDV inh	VACV Venus inh	Vaccinia mCherry
O=C(c1cnn(-c2nccc(-c3ccccc3F)n2)c1C1CC1)N1CCN(CCO)CC1	nt	nt	nt	-2.0%	-10.7%	-8.7%
Cc1cccc(-n2nc(C(=O)c3ccco3)cc(-c3nc4ccccc4[nH]3)c2=N)c1	?	-2.7%	-7.3%	-28.8%	-28.1%	?
O=C(Nc1ccc(SC(F)F)cc1)c1ccc2c(=O)n3c(nc2c1)CCC3	3.98µM*	nt	nt	?	nt	nt
Cc1nc(N2CCN(c3ccccn3)CC2)c2c(C)c(C(=O)Nc3ccccc3F)sc2n1	?	?	?	?	-7.4%	-9.3%
CN(C)c1ccc(/C=C/C=C2/C(=O)NC(=O)N(c3ccccc3)C2=O)cc1	?	?	?	20µM*	-5.7%	7.1%
COc1ccc(CN(C2CCCC2)S(=O)(=O)c2ccccc2Br)cc1	nt	nt	12.5µM*	nt	nt	nt
CN(C(=O)Cn1cc(C(F)(F)F)cc(Cl)c1=O)C1CCS(=O)(=O)C1 (centres undefined)	22.8%	9.7%	?	-18.0%	2.1%	-5.6%
COc1ccc(-c2csc3ncnc(N4CCN(S(=O)(=O)c5cccs5)CC4)c23)cc1	8.91µM*	?	?	-17.1%	-11.6%	i
